Values joined by “and” are separate entries in the source; they are usually repeats but may differ in a detail not shown here. Equal entries are not always repeated. Inconclusive results are not listed. Some compounds were tested as several samples or in several runs, with calls that do not always agree. Active and inactive are the calls of the source.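 Rule for the calls, unless noted: active = response below a set limit, under 55% cells CD8-positive and vesicle-bound, and CD8 cells' 90th-percentile brightness under 279; inactive = the rest.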
Experiments:
[1] = yeast TOR pathway RPL19A-GFP modulators, primary screen, cell-based, S. cerevisiae, multiplex flow cytometry (AID 1862; in the data active = percent of DMSO control GFP below about 86%;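 note: lower values mimic rapamycin by blocking the RPL19A rise seen in DMSO cells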); conditions: S. cerevisiae RPL19A-GFP strain, flow cytometry fluorescence, 3 h; at 10 µM; stronger effect = lower value
[2] = modulators of MEP2-GFP levels in yeast, primary screen, S. cerevisiae, multiplex flow cytometry (AID 1867;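 active = GFP response, as percent of the DMSO control, above the screen-wide mean plus 3 SD, about 139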;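 note: median GFP channel fluorescence of barcode-gated MEP2-GFP cells measured by flow cytometry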); conditions: S. cerevisiae MEP2-GFP strain, 3 h, at 10 µM, stronger effect = higher value, 100% means same as DMSO wells
[3] = modulators of CIT2-GFP expression in yeast, primary screen, S. cerevisiae, GFP fusion, multiplex flow cytometry (AID 1870;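 active = percent response above a set limit, the screen-wide mean plus 3 SD, cut at about 130% in these data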;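 note: barcoded CIT2-GFP strain pooled with four other GFP strains with rapamycin as positive control; median GFP fluorescence per well over plate mean of DMSO wells so 100% = DMSO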); conditions: 3 h, at 10 µM, stronger effect = higher value
[4] = modulators of LAP4-GFP expression in yeast, primary screen, S. cerevisiae, multiplex flow cytometry (AID 1873;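 active = GFP signal, as percent of the solvent control, above the screen mean plus 3 SD, about 149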); conditions: 3 h, at 10 µM, stronger effect = higher value
[5] = modulators of AGP1-GFP expression in yeast TOR pathway, primary screen, cell-based, multiplex flow cytometry, S. cerevisiae (AID 1887;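 active = GFP signal above the screen-wide mean plus 3 SD, that is over about 124.5% of the solvent control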;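 note: AGP1-GFP fusion strain of S. cerevisiae within a five-strain barcoded multiplex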); conditions: 3 h, at 10 µM, stronger effect = higher value
[6] = RPL19A-GFP modulators, yeast TOR pathway, confirmation, cell-based, S. cerevisiae, flow cytometry, cherry picks, mother/daughter gates (AID 2270;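 active = GFP response below 50% of the DMSO control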); conditions: S. cerevisiae RPL19A-GFP strain, 3 h, at 10 µM, stronger effect = lower value, 100 = same GFP as DMSO wells
[7] = LAP4-GFP expression modulators in yeast, confirmation, cell-based, cherry picks, flow cytometry, mother/daughter gates (AID 2271;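 active = GFP response above 150% of the DMSO control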;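 note: ratio of sample to DMSO plate mean so 100% equals DMSO level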); conditions: S. cerevisiae LAP4-GFP strain, 3 h, at 10 µM, stronger effect = higher value, 100 means same as DMSO control
[8] = modulators of MEP2-GFP levels in yeast, confirmation, S. cerevisiae, flow cytometry GFP, cherry picks (AID 2272;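 active = GFP response above 150% of the DMSO control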;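 note: ratio of well signal to plate DMSO mean so 100% equals DMSO level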); conditions: S. cerevisiae MEP2-GFP strain, 3 h, at 10 µM, stronger effect = higher value
[9] = modulators of CIT2-GFP expression in yeast, confirmation, S. cerevisiae, GFP fusion, cherry picks, mother/daughter gates (AID 2274;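 active = GFP response above 150% of the DMSO level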); conditions: S. cerevisiae CIT2-GFP strain, flow cytometry, 3 h, at 10 µM, stronger effect = higher value
[10] = inhibitors of CD8+ T cell-vesicle binding, pilot screen, LFA-1/ICAM-1 modulator project, MLPCN validation set, flow cytometry (AID 2523); conditions: 2C mouse CD8+ T cells, at 7 µM, stronger effect = lower value; double positive events: measured here: CD8+/vesicle+ event percentage;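 for vesicle binding response: mean PE anti-B7-1 fluorescence of CD8+ cells relative to row control; 100% = QL9-loaded vesicles with DMSO vehicle in the same plate row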
[11] = target: Integrin beta-1 (Homo sapiens) + Integrin alpha-4 (Homo sapiens) (UniProt P13612+P05556); assay: inhibition of HUTS-21 binding to VLA-4, pilot screen, VLA-4 allosteric modulator project, U937 cells, HUTS-21 mAb, flow cytometry, validation set (AID 2674;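 active = inhibition above 50%, about 3 SD of the validation set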;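 note: antibody binding induced by the VLA-4 ligand LDV present at three times its Kd; 0% = LDV ligand with antibody and no compound and 100% = antibody without LDV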); conditions: HUTS-21 LIBS mAb binding, at 6.7 µM, stronger effect = higher value, binding induced by LDV ligand
Chain of Integrin beta-1 (Homo sapiens) + Integrin alpha-4 (Homo sapiens) (P05556 whole entry, looked up): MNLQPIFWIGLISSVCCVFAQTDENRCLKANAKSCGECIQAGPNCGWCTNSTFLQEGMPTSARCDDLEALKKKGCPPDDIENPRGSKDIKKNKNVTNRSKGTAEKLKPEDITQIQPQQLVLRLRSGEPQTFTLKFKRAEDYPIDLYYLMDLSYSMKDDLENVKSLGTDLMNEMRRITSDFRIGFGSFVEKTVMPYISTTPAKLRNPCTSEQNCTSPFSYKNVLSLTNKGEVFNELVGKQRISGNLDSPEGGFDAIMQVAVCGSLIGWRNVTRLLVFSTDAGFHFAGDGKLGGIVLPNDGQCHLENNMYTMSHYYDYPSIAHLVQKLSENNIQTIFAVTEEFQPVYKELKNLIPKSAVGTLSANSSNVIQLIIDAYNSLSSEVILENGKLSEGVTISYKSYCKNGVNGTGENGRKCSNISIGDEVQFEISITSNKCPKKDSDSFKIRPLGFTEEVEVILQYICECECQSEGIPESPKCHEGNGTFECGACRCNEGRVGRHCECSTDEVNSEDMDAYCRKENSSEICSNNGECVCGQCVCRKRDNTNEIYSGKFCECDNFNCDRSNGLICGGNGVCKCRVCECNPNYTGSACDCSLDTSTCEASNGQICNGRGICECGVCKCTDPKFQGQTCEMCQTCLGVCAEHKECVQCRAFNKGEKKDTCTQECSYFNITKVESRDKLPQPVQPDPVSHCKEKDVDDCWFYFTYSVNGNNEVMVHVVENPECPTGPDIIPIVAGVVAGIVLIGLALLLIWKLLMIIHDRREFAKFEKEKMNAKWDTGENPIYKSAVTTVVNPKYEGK
Chain of Integrin beta-1 (Homo sapiens) + Integrin alpha-4 (Homo sapiens) (P13612 whole entry, looked up): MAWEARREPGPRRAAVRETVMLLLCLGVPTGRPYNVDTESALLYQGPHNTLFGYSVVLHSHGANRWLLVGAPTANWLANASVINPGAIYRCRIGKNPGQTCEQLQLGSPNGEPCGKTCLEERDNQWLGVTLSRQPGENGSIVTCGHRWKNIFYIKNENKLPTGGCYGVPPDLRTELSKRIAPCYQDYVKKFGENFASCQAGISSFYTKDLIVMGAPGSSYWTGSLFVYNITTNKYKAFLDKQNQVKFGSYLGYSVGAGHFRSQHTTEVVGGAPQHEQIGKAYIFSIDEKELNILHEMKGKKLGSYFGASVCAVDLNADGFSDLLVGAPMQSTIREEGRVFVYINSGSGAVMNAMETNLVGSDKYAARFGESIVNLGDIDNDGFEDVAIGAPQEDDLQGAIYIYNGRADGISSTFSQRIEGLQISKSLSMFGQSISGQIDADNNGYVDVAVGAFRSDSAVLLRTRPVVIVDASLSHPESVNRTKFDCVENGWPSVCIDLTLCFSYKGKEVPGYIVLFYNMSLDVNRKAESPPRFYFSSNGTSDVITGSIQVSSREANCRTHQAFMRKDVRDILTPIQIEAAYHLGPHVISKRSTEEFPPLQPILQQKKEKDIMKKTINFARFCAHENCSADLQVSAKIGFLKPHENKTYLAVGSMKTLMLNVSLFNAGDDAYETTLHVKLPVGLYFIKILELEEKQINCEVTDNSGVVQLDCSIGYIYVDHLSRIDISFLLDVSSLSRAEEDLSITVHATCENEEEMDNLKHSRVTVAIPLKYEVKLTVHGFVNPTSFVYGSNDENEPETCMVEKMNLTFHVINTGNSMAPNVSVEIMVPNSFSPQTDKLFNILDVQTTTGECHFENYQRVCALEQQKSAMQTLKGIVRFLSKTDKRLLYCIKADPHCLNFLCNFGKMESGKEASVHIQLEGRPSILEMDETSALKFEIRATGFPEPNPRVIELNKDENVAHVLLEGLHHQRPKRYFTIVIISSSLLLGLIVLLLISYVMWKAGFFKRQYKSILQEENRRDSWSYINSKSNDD

[12] = superoxide lowering in aged yeast cells, pilot screen, validation compound set (AID 2706;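 active = superoxide response below 65% of plate, a cut near 3 SD across the whole screen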;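 note: yeast exposed to compound for one week at 30 degrees C before staining; 100% = mean of all compound wells on the same plate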); conditions: S. cerevisiae aging, superoxide DHE fluorescence; at 10 µM; stronger effect = lower value
[13] = target: Beta-adrenergic receptor kinase 1 (Homo sapiens) (UniProt P25098); assay: GRK2 binders displacing RNA aptamer, biochemical, validation, human GRK2, bead flow cytometry (AID 488806;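 active = aptamer binding inhibition above 30%, about 3 SD of noise from non-fluorescent compounds; inactive = inhibition at or below 30%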); conditions: bead-bound GRK2, FAM-aptamer displacement, at 10 µM, stronger effect = higher value
Chain of Beta-adrenergic receptor kinase 1 (Homo sapiens) (P25098 whole entry, looked up): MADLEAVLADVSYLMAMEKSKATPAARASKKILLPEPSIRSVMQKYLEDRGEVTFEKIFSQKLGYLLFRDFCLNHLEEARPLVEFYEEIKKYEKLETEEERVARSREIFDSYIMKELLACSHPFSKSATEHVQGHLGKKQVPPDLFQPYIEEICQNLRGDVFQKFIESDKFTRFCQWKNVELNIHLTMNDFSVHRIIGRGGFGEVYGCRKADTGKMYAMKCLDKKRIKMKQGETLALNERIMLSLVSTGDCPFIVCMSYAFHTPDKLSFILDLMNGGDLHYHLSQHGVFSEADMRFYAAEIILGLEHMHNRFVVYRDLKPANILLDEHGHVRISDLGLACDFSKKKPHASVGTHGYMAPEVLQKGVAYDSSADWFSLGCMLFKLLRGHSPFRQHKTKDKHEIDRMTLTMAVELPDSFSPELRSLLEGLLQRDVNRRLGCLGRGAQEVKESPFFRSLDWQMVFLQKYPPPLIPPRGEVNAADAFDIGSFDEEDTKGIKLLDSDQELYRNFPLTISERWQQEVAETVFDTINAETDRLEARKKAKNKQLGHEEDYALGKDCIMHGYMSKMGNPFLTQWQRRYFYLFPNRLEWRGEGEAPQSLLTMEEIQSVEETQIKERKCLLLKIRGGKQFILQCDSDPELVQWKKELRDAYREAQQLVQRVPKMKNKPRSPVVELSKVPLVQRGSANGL

[14] = target: Beta-2 adrenergic receptor (Homo sapiens) (UniProt P07550); assay: beta2AR agonists driving receptor internalization, pilot screen, cell-based, FAP fluorogen, flow cytometry, validation set (AID 504459;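 active = percent response above 42, roughly 3 SD of non-fluorescent test compounds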;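 note: agonist-driven loss of surface beta2AR via internalization measured by FAP dye flow cytometry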); conditions: Am2.2-beta2AR cells, FAP surface receptor flow cytometry; at 10 µM; stronger effect = higher value
Chain of Beta-2 adrenergic receptor (Homo sapiens) (P07550 whole entry, looked up): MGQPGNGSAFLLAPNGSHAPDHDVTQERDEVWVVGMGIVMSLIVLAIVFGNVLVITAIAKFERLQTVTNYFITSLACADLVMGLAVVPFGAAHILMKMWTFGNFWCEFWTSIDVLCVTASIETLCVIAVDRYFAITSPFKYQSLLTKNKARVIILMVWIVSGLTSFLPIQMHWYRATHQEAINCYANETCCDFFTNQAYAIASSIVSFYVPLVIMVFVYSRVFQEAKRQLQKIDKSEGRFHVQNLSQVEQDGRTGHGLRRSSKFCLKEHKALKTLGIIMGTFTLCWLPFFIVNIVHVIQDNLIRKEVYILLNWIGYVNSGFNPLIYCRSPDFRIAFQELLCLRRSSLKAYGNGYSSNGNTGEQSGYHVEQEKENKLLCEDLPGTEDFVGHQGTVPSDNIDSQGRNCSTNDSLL

[15] = target: AP-2 complex subunit beta (Homo sapiens) (UniProt P63010); assay: inhibitors of arrestin peptide binding to AP2, pilot screen, biochemical, validation set, GST-AP2 beads, flow cytometry (AID 504541;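 active = inhibition above 54%, about 3 SD of non-fluorescent compounds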;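 note: AP2 carries R879A mutation and is captured from E. coli lysate; bead-bound FITC arrestin peptide fluorescence measuring arrestin peptide binding to AP2; 0% = DMSO wells and 100% = excess unlabeled arrestin peptide control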); conditions: FITC arrestin peptide, at 10 µM, stronger effect = higher value, AP2 beta2 appendage fragment, R879A mutant
Chain of AP-2 complex subunit beta (Homo sapiens) (P63010 whole entry, looked up, the tested form may be a part, one chain of several): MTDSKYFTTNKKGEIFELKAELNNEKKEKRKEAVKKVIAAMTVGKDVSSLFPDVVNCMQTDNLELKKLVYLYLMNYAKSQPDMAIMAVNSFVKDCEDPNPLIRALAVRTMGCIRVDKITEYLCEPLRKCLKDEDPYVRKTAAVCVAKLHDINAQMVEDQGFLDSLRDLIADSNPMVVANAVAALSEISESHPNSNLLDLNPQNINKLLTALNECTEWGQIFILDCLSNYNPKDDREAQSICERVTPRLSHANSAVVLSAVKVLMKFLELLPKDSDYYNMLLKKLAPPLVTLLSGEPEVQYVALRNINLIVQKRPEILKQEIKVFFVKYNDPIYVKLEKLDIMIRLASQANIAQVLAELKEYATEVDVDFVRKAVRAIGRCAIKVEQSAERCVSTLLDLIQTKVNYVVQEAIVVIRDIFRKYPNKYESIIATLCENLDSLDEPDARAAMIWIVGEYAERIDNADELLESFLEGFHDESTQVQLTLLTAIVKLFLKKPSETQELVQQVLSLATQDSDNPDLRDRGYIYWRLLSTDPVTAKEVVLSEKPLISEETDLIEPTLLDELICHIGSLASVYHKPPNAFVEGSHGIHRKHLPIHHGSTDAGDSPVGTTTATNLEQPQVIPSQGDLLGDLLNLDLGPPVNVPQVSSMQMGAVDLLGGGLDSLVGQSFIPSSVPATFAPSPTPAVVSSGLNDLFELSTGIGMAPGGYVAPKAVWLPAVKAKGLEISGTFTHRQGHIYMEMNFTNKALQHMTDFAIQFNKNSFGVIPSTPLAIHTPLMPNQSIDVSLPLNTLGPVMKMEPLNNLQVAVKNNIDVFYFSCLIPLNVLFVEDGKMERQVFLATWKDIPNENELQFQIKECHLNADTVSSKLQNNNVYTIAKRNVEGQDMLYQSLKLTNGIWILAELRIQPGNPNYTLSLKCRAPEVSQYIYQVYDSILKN

[16] = yeast V-ATPase proton transport modulators, S. cerevisiae, pHLuorin, HTS validation (AID 504600; in the data active = response above about 15%;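 note: plate controls were DMSO for no effect and reference compound for full effect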); conditions: S. cerevisiae pHLuorin cytosolic pH, at 10 µM, stronger effect = higher value
[17] = system: anti-desmoglein-3 scFv antibody binding to human DSG3; assay: inhibitors of anti-DSG3 scFv binding to DSG3, pilot screen, biochemical, validation compound set, bead-based, flow cytometry (AID 588368;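 active = binding below the plate cutoff, the plate median minus 3 SD, with a reading above zero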;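 note: signal is the median channel fluorescence of bead-bound GFP antibody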); conditions: Protein G beads, DSG3-Fc, scFv-GFP binding, at 10 µM, stronger effect = lower value
[18] = inhibitors of fungal efflux pumps CDR1, CDR2, MDR1, pilot screen, validation compound set, multiplex, phenotypic (AID 588506;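 active = efflux inhibition above 0.42, the validation set average plus 4 SD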;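 note: Nile Red retained in cells so higher fluorescence means more efflux inhibition; 0 = negative control wells and 1 = enniatin B 25 µM full block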); conditions: S. cerevisiae pump-expressing triplex, Nile Red efflux flow cytometry; at 10 µM; stronger effect = higher value; the pumps come from Candida albicans
[19] = target: ATP-binding cassette sub-family B member 6 (Homo sapiens) (UniProt Q9NP58); assay: ABCB6 transporter inhibitors, pilot screen, K562-ABCB6 cells, flow cytometry, validation set (AID 588550;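 active = inhibition above the screen-wide mean plus 3 SD, about 51%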;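 note: 0% = DMSO wells and 100% = benzethonium chloride 70 µM positive control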); conditions: K562-ABCB6 porphyrin accumulation, 1 h, at 10 µM, stronger effect = higher value
Chain of ATP-binding cassette sub-family B member 6 (Homo sapiens) (Q9NP58 whole entry, looked up): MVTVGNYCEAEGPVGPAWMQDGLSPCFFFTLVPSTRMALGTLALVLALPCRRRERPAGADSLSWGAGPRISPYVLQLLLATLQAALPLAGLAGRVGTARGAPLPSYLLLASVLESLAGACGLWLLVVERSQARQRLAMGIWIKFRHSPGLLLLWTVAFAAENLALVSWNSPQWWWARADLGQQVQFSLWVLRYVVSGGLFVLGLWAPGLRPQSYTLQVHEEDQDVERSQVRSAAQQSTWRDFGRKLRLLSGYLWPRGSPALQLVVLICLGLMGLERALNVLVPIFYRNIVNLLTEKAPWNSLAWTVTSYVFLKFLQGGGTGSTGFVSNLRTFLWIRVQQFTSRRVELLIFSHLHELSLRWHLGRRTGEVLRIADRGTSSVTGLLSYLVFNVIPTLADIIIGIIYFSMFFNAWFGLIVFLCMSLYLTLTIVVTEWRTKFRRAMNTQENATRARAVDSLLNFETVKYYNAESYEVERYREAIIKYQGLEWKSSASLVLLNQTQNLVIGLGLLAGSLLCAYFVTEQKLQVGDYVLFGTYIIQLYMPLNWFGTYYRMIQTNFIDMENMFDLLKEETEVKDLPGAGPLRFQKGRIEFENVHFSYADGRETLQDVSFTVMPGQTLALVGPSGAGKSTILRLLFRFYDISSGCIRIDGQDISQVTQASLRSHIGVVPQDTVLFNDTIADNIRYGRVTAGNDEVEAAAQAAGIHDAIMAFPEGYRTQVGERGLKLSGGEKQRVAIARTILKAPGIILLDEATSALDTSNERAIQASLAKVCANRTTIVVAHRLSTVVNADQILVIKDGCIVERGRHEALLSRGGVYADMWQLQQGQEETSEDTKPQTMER

[20] = promoters of myeloid differentiation in arrested cells, primary screen, cell-based, GFP/MAC1 double positive, flow cytometry, validation set (AID 588685;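 active = differentiation response of at least 50%, scaled between solvent and reference control, from cells with both markers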;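 note: compound exposure lasts four days before antibody staining and flow analysis; 0% = DMSO wells and 100% = 5 µM fulvestrant positive control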); conditions: ER-HoxA9 marrow cells, stronger effect = higher value, normalized: vehicle 0, fulvestrant 100
[21] = measured here: daughter cell gate
[22] = measured here: mother cell gate
[23] = measured here: daughter cell gate response
[24] = measured here: mother cell gate response

## O=C(NC1CCCCC1)N1CCc2[nH]c3ccccc3c2C1
[1]
  percent of DMSO control GFP: 89.3% (inactive)
[2]
  GFP response vs DMSO: 147% (active)
[3]
  percent response of DMSO control: 119% (inactive)
[4]
  GFP response vs DMSO: 83.6% (inactive)
[5]
  GFP response, % of DMSO: 93.1% (inactive)
[6]
  GFP response vs DMSO: 98.8% (inactive)
[6]; [21]
  GFP response vs DMSO: 98.1%
[6]; [22]
  GFP response vs DMSO: 98.5%
[7]
  GFP response relative to DMSO: 97.9% (inactive)
[7]; [23]
  GFP response relative to DMSO: 97.6%
[7]; [24]
  GFP response relative to DMSO: 98.3%
[8]
  GFP response vs DMSO: 100% (inactive)
[9]
  GFP response, % of DMSO: 107% (inactive)
[9]; [21]
  GFP response, % of DMSO: 105%
[9]; [22]
  GFP response, % of DMSO: 107%
[10]
  double positive events: 61.4%
  vesicle binding response: 212% (inactive)
[11]
  inhibition: 24.9% (inactive)
[12]
  superoxide response (% of plate): 90.3% (inactive)
[13]
  aptamer binding inhibition: 3% (inactive)
[14]
  response: 10.8% (inactive)
[15]
  inhibition: 12.6% (inactive)
[16]
  response: 13.8% (inactive)
[17]
  binding (% of control): 219% (inactive)
[18]
  efflux inhibition (fraction of control): 0.27 (inactive)
[19]
  inhibition: 6% (inactive)
[20]
  differentiation response: 10.6% (inactive)

## CN(C)CCCN1c2ccccc2Sc2ccc(Cl)cc21
[1]
  percent of DMSO control GFP: 84.9% (active) and 109% (inactive)
[2]
  GFP response vs DMSO: 148% (active) and 129% (inactive)
[3]
  percent response of DMSO control: 88.6% (inactive) and 116% (inactive)
[4]
  GFP response vs DMSO: 83.1% (inactive) and 94.1% (inactive)
[5]
  GFP response, % of DMSO: 91.5% (inactive) and 115% (inactive)
[6]
  GFP response vs DMSO: 101% (inactive)
[6]; [21]
  GFP response vs DMSO: 101%
[6]; [22]
  GFP response vs DMSO: 102%
[7]
  GFP response relative to DMSO: 95% (inactive)
[7]; [23]
  GFP response relative to DMSO: 100%
[7]; [24]
  GFP response relative to DMSO: 97.2%
[8]
  GFP response vs DMSO: 100% (inactive)
[9]
  GFP response, % of DMSO: 106% (inactive)
[9]; [21]
  GFP response, % of DMSO: 103%
[9]; [22]
  GFP response, % of DMSO: 107%
[10]
  double positive events: 64.9% and 70.6%
  vesicle binding response: 163% (inactive) and 432% (inactive)
[11]
  inhibition: 7.43% (inactive) and 1.61% (inactive)
[12]
  superoxide response (% of plate): 98.3% (inactive) and 93.3% (inactive)
[13]
  aptamer binding inhibition: -6% (inactive) and -20% (inactive)
[14]
  response: 17.4% (inactive) and 15.9% (inactive)
[15]
  inhibition: -3.39% (inactive) and -5.93% (inactive)
[16]
  response: 10.8% (inactive) and 0.91% (inactive)
[17]
  binding (% of control): 107% (inactive) and 114% (inactive)
[18]
  efflux inhibition (fraction of control): -0.17 (inactive) and 0.55 (active)
[19]
  inhibition: 10% (inactive) and 13% (inactive)
[20]
  differentiation response: -7.37% (inactive) and 5.73% (inactive)

From PubChem BioAssay
